Experimental data: ChEMBL document CHEMBL1961873, “Compounds: GSK PKIS; Assays: Nanosyn kinase panel” (2012)

Tests used:
[1] = biological target: Protein kinase C gamma type (Homo sapiens) (UniProt P05129); conditions: at 1 µM;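 also: each value is an averaged percent inhibition of the enzyme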
[2] = biological target: T1, Protein kinase C iota type (Homo sapiens) (UniProt P41743); conditions: at 0.1 µM
T1 sequence (whole entry): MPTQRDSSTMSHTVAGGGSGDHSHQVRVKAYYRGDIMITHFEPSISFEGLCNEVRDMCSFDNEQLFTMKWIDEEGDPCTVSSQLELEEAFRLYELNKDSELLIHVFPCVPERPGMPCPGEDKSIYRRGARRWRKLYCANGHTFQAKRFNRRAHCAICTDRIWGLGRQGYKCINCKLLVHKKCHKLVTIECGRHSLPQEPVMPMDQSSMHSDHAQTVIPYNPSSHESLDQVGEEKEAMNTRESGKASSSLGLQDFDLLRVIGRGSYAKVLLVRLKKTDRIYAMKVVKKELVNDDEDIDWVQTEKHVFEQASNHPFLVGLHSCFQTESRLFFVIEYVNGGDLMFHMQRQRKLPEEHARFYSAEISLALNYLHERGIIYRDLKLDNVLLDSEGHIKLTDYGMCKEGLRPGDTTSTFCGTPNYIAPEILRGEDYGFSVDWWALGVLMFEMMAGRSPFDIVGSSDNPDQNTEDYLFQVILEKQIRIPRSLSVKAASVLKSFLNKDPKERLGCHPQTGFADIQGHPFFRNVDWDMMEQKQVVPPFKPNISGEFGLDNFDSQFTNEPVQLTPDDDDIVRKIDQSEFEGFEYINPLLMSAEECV

[3] = biological target: T1, Protein kinase C iota type (Homo sapiens); conditions: at 1 µM
[4] = biological target: Protein kinase C theta type (Homo sapiens) (UniProt Q04759); conditions: at 0.1 µM
Sequence of Protein kinase C theta type (Homo sapiens) (Q04759 whole entry, looked up): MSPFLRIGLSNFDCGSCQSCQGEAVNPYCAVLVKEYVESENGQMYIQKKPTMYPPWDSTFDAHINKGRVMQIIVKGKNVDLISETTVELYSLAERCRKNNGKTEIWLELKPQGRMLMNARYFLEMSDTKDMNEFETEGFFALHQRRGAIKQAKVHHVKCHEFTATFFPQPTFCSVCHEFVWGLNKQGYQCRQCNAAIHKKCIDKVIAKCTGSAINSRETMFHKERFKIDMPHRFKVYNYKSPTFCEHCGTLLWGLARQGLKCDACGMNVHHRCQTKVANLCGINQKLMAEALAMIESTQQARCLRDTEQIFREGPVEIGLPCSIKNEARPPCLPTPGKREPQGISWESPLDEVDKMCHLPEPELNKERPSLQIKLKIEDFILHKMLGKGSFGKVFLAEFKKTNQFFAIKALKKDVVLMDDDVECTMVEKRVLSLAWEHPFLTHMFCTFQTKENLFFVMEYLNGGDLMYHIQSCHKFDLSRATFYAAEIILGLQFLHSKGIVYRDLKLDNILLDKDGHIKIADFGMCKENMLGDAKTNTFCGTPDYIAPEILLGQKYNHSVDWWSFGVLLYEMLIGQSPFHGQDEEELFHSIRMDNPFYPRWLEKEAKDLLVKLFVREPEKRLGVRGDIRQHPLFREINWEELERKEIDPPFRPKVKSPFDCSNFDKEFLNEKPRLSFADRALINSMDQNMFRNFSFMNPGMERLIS

[5] = biological target: Protein kinase C theta type (Homo sapiens) (UniProt Q04759); conditions: at 1 µM
[6] = biological target: Protein kinase C beta type (Homo sapiens) (UniProt P05771); conditions: at 0.1 µM
Sequence of Protein kinase C beta type (Homo sapiens) (P05771 2-671 limits assumed): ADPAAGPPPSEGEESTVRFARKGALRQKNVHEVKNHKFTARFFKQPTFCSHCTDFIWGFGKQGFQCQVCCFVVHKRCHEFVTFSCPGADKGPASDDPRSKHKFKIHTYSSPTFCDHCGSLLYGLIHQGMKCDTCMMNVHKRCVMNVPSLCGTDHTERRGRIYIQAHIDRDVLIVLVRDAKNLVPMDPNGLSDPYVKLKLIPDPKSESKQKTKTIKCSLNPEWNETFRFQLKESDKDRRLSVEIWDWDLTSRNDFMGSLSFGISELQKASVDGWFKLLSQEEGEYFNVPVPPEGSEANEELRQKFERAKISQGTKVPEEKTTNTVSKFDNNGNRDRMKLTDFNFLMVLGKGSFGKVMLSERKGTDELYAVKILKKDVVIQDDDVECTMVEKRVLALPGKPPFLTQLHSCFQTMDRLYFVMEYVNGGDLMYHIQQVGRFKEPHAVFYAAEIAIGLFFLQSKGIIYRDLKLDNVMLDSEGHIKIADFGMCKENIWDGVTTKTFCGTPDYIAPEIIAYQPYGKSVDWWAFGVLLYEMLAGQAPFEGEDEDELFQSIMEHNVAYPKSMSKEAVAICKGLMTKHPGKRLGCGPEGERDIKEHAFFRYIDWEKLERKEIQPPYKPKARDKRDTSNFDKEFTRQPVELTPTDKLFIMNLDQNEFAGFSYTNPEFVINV

[7] = biological target: Protein kinase C beta type (Homo sapiens) (UniProt P05771); conditions: at 1 µM
[8] = biological target: T2, Serine/threonine-protein kinase D1 (Homo sapiens) (UniProt Q15139); conditions: at 0.1 µM
T2 sequence (whole entry): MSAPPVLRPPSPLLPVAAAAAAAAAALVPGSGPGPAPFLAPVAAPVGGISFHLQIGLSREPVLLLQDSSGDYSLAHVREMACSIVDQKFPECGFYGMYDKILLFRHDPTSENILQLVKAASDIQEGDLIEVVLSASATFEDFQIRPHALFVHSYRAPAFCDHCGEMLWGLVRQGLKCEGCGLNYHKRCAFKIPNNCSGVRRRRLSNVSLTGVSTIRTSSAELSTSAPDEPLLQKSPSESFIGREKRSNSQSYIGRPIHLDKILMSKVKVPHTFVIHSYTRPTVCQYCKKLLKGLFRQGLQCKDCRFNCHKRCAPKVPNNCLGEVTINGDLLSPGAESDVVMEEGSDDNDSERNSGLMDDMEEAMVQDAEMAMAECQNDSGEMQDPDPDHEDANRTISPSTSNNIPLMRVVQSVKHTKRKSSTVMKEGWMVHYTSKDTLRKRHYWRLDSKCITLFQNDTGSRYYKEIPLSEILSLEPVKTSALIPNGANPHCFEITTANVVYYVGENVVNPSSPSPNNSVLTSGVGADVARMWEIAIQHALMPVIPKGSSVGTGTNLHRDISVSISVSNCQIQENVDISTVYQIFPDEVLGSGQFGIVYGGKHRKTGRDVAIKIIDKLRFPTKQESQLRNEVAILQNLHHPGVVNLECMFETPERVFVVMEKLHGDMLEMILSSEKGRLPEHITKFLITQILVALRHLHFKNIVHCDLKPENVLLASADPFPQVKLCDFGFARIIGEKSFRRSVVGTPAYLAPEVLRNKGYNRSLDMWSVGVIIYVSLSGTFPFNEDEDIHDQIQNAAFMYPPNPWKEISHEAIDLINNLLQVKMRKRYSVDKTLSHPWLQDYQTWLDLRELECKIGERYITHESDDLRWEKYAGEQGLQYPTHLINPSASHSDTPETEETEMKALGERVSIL

[9] = biological target: T2, Serine/threonine-protein kinase D1 (Homo sapiens); conditions: at 1 µM
[10] = biological target: T3, Serine/threonine-protein kinase D2 (Homo sapiens) (UniProt Q9BZL6); conditions: at 0.1 µM
T3 sequence (whole entry): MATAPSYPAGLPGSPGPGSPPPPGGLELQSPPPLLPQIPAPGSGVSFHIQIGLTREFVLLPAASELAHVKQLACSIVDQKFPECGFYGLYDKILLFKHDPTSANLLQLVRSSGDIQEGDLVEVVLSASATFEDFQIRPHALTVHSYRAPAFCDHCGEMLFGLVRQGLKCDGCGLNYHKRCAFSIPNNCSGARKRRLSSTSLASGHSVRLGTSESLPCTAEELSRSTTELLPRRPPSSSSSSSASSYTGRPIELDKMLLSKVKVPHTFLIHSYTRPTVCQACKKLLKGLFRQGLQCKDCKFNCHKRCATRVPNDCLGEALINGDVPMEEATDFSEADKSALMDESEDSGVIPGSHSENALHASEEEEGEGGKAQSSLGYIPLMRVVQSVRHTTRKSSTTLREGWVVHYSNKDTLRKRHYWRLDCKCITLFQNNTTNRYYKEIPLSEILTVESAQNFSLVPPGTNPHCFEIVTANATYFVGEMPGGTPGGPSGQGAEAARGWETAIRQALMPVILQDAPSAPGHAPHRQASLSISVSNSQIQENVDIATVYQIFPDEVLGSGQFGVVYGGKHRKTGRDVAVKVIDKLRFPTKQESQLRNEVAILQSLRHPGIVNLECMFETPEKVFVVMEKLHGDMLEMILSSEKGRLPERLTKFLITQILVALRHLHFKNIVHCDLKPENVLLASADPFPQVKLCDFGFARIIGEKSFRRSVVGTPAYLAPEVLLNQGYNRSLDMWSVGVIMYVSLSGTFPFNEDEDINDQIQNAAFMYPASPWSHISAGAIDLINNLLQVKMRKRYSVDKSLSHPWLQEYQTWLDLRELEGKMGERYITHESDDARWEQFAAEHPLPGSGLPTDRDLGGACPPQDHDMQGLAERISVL

[11] = biological target: T3, Serine/threonine-protein kinase D2 (Homo sapiens); conditions: at 1 µM
[12] = biological target: T4, Serine/threonine-protein kinase D3 (Homo sapiens) (UniProt O94806); conditions: at 0.1 µM
T4 sequence (whole entry): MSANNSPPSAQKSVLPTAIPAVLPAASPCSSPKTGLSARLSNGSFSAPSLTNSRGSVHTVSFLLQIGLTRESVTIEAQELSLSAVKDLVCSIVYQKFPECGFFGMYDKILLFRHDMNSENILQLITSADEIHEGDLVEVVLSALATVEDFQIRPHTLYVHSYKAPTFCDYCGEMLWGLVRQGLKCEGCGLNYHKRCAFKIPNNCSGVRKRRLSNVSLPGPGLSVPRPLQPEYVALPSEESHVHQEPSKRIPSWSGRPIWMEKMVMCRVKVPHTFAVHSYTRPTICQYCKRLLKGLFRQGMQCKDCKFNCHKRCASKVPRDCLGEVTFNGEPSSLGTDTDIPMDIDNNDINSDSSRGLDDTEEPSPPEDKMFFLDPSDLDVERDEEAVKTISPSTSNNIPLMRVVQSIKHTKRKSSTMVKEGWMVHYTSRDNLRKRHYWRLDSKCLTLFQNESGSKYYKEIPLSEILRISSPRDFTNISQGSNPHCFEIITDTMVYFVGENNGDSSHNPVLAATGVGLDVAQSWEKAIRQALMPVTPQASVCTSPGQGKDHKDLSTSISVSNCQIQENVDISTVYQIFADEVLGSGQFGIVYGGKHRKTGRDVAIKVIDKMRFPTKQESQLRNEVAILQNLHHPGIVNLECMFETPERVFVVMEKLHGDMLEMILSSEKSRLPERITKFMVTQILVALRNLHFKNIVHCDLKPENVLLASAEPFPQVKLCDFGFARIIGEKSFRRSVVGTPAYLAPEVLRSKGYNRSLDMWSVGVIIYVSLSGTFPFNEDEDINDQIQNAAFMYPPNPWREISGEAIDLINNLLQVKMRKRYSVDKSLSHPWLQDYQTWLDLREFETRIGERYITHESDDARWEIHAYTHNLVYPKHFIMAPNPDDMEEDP

[13] = biological target: T4, Serine/threonine-protein kinase D3 (Homo sapiens); conditions: at 1 µM
[14] = biological target: T5, cGMP-dependent protein kinase 1 (Homo sapiens) (UniProt Q13976); conditions: at 0.1 µM
T5 sequence (whole entry): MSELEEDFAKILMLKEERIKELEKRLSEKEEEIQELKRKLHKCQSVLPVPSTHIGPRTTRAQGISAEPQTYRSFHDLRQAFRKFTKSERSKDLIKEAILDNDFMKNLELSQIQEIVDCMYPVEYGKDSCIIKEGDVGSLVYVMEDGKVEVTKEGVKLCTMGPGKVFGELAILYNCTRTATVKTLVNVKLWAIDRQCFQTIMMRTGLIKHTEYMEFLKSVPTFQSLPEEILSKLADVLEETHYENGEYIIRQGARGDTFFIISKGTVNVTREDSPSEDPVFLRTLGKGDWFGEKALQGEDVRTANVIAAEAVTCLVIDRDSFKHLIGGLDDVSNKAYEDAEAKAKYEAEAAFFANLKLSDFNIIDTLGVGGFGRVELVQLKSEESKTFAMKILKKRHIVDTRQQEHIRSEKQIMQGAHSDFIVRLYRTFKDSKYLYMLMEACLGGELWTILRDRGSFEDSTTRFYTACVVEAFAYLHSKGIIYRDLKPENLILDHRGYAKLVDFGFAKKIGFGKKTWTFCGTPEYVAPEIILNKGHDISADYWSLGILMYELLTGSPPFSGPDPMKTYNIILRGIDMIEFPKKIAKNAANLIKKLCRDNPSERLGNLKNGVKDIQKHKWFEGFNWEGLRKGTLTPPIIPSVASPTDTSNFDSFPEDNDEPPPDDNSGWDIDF

[15] = biological target: T5, cGMP-dependent protein kinase 1 (Homo sapiens); conditions: at 1 µM
[16] = biological target: T6, cGMP-dependent protein kinase 2 (Homo sapiens) (UniProt Q13237); conditions: at 0.1 µM
T6 sequence (whole entry): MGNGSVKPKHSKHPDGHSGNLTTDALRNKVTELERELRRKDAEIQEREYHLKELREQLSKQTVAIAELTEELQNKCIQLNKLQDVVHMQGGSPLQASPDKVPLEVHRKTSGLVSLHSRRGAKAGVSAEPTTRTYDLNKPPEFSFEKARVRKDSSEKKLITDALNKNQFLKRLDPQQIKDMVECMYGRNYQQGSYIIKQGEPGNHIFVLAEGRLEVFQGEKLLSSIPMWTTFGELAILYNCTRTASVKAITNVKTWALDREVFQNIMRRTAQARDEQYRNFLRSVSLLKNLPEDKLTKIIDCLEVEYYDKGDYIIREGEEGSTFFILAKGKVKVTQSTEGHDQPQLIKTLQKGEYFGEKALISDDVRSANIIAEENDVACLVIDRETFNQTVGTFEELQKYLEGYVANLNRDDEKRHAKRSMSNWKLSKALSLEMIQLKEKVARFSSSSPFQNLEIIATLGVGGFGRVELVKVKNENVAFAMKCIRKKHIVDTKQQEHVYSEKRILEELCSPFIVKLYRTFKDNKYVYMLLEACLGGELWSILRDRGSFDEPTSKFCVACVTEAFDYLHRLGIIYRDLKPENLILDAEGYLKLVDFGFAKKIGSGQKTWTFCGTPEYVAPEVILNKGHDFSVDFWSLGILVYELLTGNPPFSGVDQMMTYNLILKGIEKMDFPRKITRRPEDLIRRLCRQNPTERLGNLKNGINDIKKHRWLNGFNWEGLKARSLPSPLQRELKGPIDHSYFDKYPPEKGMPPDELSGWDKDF

[17] = biological target: T6, cGMP-dependent protein kinase 2 (Homo sapiens); conditions: at 1 µM
[18] = biological target: T7, cAMP-dependent protein kinase catalytic subunit PRKX (Homo sapiens) (UniProt P51817); conditions: at 0.1 µM
T7 sequence (whole entry): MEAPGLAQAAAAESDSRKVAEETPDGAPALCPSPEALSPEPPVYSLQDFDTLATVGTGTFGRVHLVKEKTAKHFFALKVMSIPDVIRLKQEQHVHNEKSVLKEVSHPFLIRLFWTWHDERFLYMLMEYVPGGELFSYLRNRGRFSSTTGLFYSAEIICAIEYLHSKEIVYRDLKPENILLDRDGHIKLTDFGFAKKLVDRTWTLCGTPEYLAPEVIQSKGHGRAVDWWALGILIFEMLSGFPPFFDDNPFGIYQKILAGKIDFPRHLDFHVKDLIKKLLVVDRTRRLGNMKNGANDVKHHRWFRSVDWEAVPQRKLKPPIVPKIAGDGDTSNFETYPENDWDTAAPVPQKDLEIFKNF

[19] = biological target: T7, cAMP-dependent protein kinase catalytic subunit PRKX (Homo sapiens); conditions: at 1 µM
[20] = biological target: Rho-associated protein kinase 1 (Homo sapiens) (UniProt Q13464); conditions: at 0.1 µM;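 also: values are mean percent inhibition of ROCK1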
Sequence of Rho-associated protein kinase 1 (Homo sapiens) (Q13464 2-1354 limits assumed): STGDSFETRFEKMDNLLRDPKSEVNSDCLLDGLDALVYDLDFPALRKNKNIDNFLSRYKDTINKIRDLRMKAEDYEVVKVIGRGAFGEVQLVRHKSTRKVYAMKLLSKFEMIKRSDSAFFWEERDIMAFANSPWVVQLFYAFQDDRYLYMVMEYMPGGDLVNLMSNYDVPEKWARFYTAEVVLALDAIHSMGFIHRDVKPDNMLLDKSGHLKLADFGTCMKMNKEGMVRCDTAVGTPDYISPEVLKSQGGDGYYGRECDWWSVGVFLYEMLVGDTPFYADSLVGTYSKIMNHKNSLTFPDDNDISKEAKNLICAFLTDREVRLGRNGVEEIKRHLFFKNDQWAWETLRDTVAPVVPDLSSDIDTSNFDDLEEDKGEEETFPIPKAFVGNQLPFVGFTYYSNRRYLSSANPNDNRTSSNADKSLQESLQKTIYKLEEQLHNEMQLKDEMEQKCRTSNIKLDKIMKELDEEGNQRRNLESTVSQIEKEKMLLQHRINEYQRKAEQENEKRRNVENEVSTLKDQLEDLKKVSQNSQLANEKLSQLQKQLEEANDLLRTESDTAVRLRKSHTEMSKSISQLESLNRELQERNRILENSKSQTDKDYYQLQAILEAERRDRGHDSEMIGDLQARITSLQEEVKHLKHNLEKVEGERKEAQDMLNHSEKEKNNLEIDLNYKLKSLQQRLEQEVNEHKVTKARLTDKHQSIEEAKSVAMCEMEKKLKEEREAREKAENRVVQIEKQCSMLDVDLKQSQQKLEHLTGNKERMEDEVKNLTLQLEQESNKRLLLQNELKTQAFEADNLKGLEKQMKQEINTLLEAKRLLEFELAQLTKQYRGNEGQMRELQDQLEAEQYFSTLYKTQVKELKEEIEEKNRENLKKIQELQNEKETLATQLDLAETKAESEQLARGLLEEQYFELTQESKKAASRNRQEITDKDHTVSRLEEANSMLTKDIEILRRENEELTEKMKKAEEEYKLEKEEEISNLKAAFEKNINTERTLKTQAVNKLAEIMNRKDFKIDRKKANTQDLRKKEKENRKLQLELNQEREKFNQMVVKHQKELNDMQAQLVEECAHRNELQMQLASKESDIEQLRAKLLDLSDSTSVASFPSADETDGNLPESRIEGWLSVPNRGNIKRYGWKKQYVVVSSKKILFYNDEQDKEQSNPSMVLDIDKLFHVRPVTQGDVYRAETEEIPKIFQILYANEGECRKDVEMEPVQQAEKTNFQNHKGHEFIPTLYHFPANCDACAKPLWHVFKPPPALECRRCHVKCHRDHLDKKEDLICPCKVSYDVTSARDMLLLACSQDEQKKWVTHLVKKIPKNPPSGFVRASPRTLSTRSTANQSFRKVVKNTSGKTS

| Structure (SMILES) | inhibition [1] [%] | inhibition [2] [%] | inhibition [3] [%] | inhibition [4] [%] | inhibition [5] [%] | inhibition [6] [%] | inhibition [7] [%] | inhibition [8] [%] | inhibition [9] [%] | inhibition [10] [%] | inhibition [11] [%] | inhibition [12] [%] | inhibition [13] [%] | inhibition [14] [%] | inhibition [15] [%] | inhibition [16] [%] | inhibition [17] [%] | inhibition [18] [%] | inhibition [19] [%] | inhibition [20] [%] |
| --- | --- | --- | --- | --- | --- | --- | --- | --- | --- | --- | --- | --- | --- | --- | --- | --- | --- | --- | --- | --- |
| CN(C)CCCn1c(-c2nonc2N)nc2cnccc21 | 4.25 | 2.62 | 3.77 | 2.2 | 1.32 | 2.32 | 4.48 | 3.41 | 7.59 | 4.15 | 5.95 | 4.93 | 7.35 | 3.68 | 4.99 | 2.51 | 5.66 | 1.48 | 3.97 | 5.96 |
| FC(F)(F)c1ccc(-c2nn3ncccc3c2-c2ccnc(Nc3ccc4c(c3)OCCO4)n2)cc1 | 5.47 | 6.58 | 3.53 | 2.52 | 5.32 | 5.29 | 6.33 | 2.27 | -1.71 | 0.7 | 3.07 | -0.32 | -0.07 | 3.5 | 5.3 | 3.41 | 4.83 | 5.94 | 8.53 | 1.44 |
| c1ccc(Cc2nc3ccc(Nc4ncnc5ccccc45)cc3[nH]2)cc1 | 2.9 | 0.63 | 0.68 | 1.76 | 2.47 | 0.1 | 0.12 | 2.88 | 6.43 | 2.49 | 4.57 | 3.17 | 5.52 | 1.14 | 4.46 | 1.61 | 6.41 | 0.98 | 1.89 | 0.25 |
